Compounds without any hit were thinned out: in the full panel of roughly 83,000, 20% have a hit.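 Compound tested at a single concentration for 48 hours in 96-well plates; a percent growth value below 10 was scored as active.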 Unmarked numbers belong to inactive results. Activity calls are given as the source filed them.
Tested on: T-47D breast
Test: NCI-60 one-dose screen, 48 h (100 = growth as untreated, 0 = no growth, -100 = all killed)
Conditions: 10 µM unless noted

Point of comparison: `Cc1nn(-c2ccc(Br)cc2)c2nc(CCl)[nH]c(=O)c12`, growth 91.5%. Against it:
- COc1ccc(N2CCN(C(=O)CSc3ccc(-c4nc5cc(C)c(C)cc5[nH]4)cn3)CC2)cc1 — lower, 21.5%
- COc1ccc(Cn2cc3c(c2-c2ccccc2)CCCc2cnoc2-3)cc1 — lower, 56.4%
- O=C1Nc2ccc(Cl)cc2/C1=C/c1ccc(OCc2ccc(Br)cc2F)cc1 — higher, 106%
- Nc1nc(-c2cccc([N+](=O)[O-])c2)c(N=Nc2ccccc2Cl)s1 — lower, 57.9%
- Oc1ccc(-c2nnc(SCc3ccc(O)c4ncccc34)o2)cc1 — lower, 11.1%
- Oc1ccc(CSc2nnc(-c3ccccc3)n2-c2ccccc2)c2cccnc12 — lower, 10.1%
- Oc1ccc(-c2nnc(SCc3ccc(O)c4ncccc34)n2-c2ccccc2)cc1 — lower, 14.8%
- O=C1[C@@H]2Cc3c([nH]c4ccccc34)[C@H](c3c(Cl)cccc3Cl)N2C(=O)CN1C1CCN(Cc2ccccc2)CC1 — lower, 76.8%
- CC1COc2c(N3CCN(C)CC3)c(F)cc3c(=O)c(C(=O)N/N=C/c4cc[nH]c4)cn1c23 (stereo not drawn) — lower, 47.2%
- COc1cc(C(=O)C[n+]2ccc3ccccc3c2)cc(OC)c1OC — higher, 96.3%
- C=CCn1c(SCC(=O)Nc2cccc(C(=O)/C=C/c3ccc(C)cc3)c2)nc2ccccc2c1=O — lower, 67.3%
- CCOC(=O)c1c(NCC(=O)Nc2ccc(Br)cc2)sc2c1CCCC2 — lower, 30.9%
- O=c1[nH]c(CNc2ccc(NCc3c(-c4ccccc4)no[n+]3[O-])cc2)nc2c1cnn2-c1ccccc1 — lower, 42.5%
- CCNC(=O)Oc1ccc(/C(=C(/C)c2ccccc2)c2ccc(OCCN3CCCC3)cc2)cc1 — lower, 51.8%
- O=C(CCCCCCN1CC(=O)N2[C@@H](c3ccccc3)c3[nH]c4ccccc4c3C[C@H]2C1=O)NO — lower, 25.7%
- Cc1cc(-c2ccc3nc(N)sc3c2)nc2ccc3[nH]ncc3c12 — lower, 58.5%
- CCN1C(=O)N(CC)C2SC(N/N=C/c3ccccc3F)=NC21 (stereo not drawn) — lower, 61.9%
- CCn1c2ccc(/C=N/NS(=O)(=O)CCN(C)C)cc2c2cc(/C=N/NS(=O)(=O)CCN(C)C)ccc21 — higher, 102%
- CC(C)Sc1nc(NC2CC2)c(C#N)c(-c2ccccc2)n1 — lower, 83.5%
- CCOC(=O)c1nn(-c2ccccc2)c(=O)c2c(N)c(C#N)c(-c3cccs3)cc12 — lower, 76.7%
- COc1cc(/C=N/n2cnc3oc(-c4ccccc4)cc3c2=N)cc(CN2CCCC2)c1O — higher, 93.3%
- Oc1ccccc1/C=N/Nc1nc(N/N=C/c2ccccc2O)nc(N2CCOCC2)n1 — lower, 46.1%
- O=C1C[C@@H](c2ccccc2)Oc2c(Cc3ccccc3O)c(O)c(Cc3cc(Cc4cc(Cc5ccccc5O)ccc4O)ccc3O)c(O)c21 — higher, 94%
- N/C(=N\OC(=O)CSc1nc2ccccc2s1)c1ccc(Cl)cc1 — higher, 96.6%
- CCCC(=O)NC(c1cccnc1)c1cc(Cl)c2cccnc2c1O (stereo not drawn) — lower, 27.7%
- COc1cc(-c2nc(SCc3ccc(C)cc3)[nH]c(=O)c2C#N)ccc1OCc1ccccc1 — higher, 109%
- Cc1nn(-c2ccccc2)cc1/C=N/Nc1nc(Nc2ccccc2)nc(Nc2ccc(S(N)(=O)=O)cc2)n1 — lower, 18.9%
- COc1cc2c3c(n(CCCNC4CCCCC4)c(=O)c2cc1OC)-c1cc2c(cc1C3=O)OCO2 — the same, 91.5%
- COc1cc(C2CC(c3ccc(Nc4nc(NCCO)nc(Nc5ccc(Cl)cc5)n4)cc3)=Nc3c(N)nc(N)nc3N2)cc(OC)c1OC (stereo not drawn) — lower, 54.5%
- O=C(c1ccc(O)cc1)[C@@H]1[C@@H]2CCCN2[C@@]2(C(=O)N(C(=O)c3ccc(F)cc3)c3ccccc32)[C@H]1c1ccc(F)cc1 — lower, 89%

In the case of `O=C(NNc1nc2cc(F)cc(F)c2n2cccc12)c1ncccn1`, the growth is reported as 3.06% (active).
In the case of `O=C(N/N=C\c1ccc(Cl)cc1)c1ccc2nc(-c3ccc(Br)cc3)[nH]c2c1`, the growth is reported as 0.0838% (active).
In the case of `COc1ccc(NC2=C(Cl)C(=O)C(C)=C(C)C2=O)cc1`, the growth is reported as -2.17% (active).
`Oc1ccccc1-c1nnc(SCc2ccc(O)c3ncccc23)n1-c1ccccc1` was tested, and the growth was 6.93% (active).
For `Cc1ccc(NC(=O)c2cc(/C=C/C(=O)NO)cc(C(F)(F)F)c2)cc1Nc1nccc(-c2cccnc2)n1`, the growth was -5.93% (active).
`O=C(NNc1nc2cc(F)cc(F)c2n2cccc12)c1ccncn1` was tested, and the growth was -1.57% (active).
In the case of `COc1cc(O)c2c(c1)/C=C/C[C@H](O)[C@H](O)C(=O)/C=C\C[C@H](C)OC2=O`, the growth is reported as -1.9% (active).
